PubChem BioAssay (EPA / NIEHS)
Calls of active or inactive are those of the source. Rule for the calls: active = hit-call score of the fitted dose curve at least 0.9, where 1 is the maximum; inactive = score below 0.9.

Assays:
[1] = read-out: Monokine induced gamma interferon (MIG), CXCL9 (gene 4283); assay: BSK_SAg_MIG: BioMAP Diversity Plus: SAg Assay for Monokine induced gamma interferon (MIG) Biomarker Activity (AID 2283092); conditions: primary human HUVEC with PBMC; actives raise or lower the signal
Procedure, shortened: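 Values reflect bidirectional fitting of ELISA-measured MIG against DMSO vehicle, taken 24 h after dosing of a co-culture of human umbilical vein endothelial cells and peripheral blood mononuclear cells.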

[2] = BSK_SAg_PBMCCytotoxicity: PBMC Cytotoxicity Assessment in the BioMAP Diversity Plus: SAg Assay (AID 2283093); conditions: primary human HUVEC with PBMC;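 note: fitted both ways against DMSO so a hit may be loss or gain of signal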
Procedure, shortened: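 PBMC viability by Alamar Blue reduction, fluorescence read at 546/580 nm after 6 h dye exposure. Cells were dosed 1 h before SEB plus TSST-1 activation (20 ng/mL final each), then held 90 h; endothelial/PBMC human co-culture.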

[3] = read-out: Interleukin-8 (IL8), CXCL8 (gene 3576); assay: BSK_SAg_IL8: BioMAP Diversity Plus: SAg Assay for Interleukin-8 (IL8) Biomarker Activity (AID 2283094); conditions: primary human HUVEC with PBMC; actives raise or lower the signal
Procedure, shortened: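 Primary human endothelial cells with PBMC, exposed 24 h; IL-8 determined by ELISA, analysed bidirectionally relative to DMSO.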

[4] = BSK_SAg_Proliferation: Cell Proliferation Assessment in the BioMAP Diversity Plus: SAg Assay (AID 2283095); conditions: primary human HUVEC with PBMC;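 note: relative cell number as total protein by SRB absorbance in sub-confluent culture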
Procedure, shortened: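 A human primary co-culture of umbilical vein endothelium and blood mononuclear cells receives compound; relative cell number is quantified at 96 h by SRB staining and 560 nm absorbance, with DMSO-referenced bidirectional curve fitting.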

[5] = BSK_SAg_SRB: Viability Assessment in the BioMAP Diversity Plus: SAg Assay (AID 2283096); conditions: primary human HUVEC with PBMC;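 note: cells read one day after compound addition; hits may be either gain or loss of signal compared with DMSO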
Procedure, shortened: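 Compounds were added to a human vascular co-culture of umbilical vein endothelium and PBMC. After 24 h, parallel cultures were fixed with 10% TCA, stained with 0.1% sulforhodamine B and read at 560 nm. Gain or loss of signal was fitted relative to DMSO.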

| SMILES | outcome [1] | outcome [2] | outcome [3] | outcome [4] | AC50 [4] | outcome [5] |
| --- | --- | --- | --- | --- | --- | --- |
| C#CC(O)C(CC)CCCC (stereo not drawn) | inactive | inactive | inactive | inactive |  |  |
| CN(C)CCCN(C)CCCN(C)C | inactive | inactive | inactive | inactive |  |  |
| O=C(O)CC(O)(CC(=O)O)C(=O)O | inactive | inactive | inactive | inactive |  |  |
| CCCCCCC(CCCCCCCCCCC(=O)OCC(COC(C)=O)OC(C)=O)OC(C)=O (stereo not drawn) | inactive | inactive | inactive | inactive |  |  |
| CCCCc1nc2cccnc2n1Cc1ccc(-c2ccccc2-c2nnn[nH]2)cc1 | inactive | inactive | inactive | inactive |  |  |
| CN(C)C(=O)NC1(c2ccccc2)CCN(CC[C@@]2(c3ccc(F)c(F)c3)CN(C(=O)c3ccccc3)CCO2)CC1 | inactive | inactive | inactive |  | 26.1 µM (active) |  |
| COC(=O)CCCC(=O)OC | inactive | inactive | inactive |  |  |  |
| Oc1ccccc1O | inactive | inactive | inactive |  | 24.5 µM (active) |  |
| O=C(O)c1[nH]n(-c2ccc(S(=O)(=O)O)cc2)c(=O)c1N=Nc1ccc(S(=O)(=O)O)cc1 | inactive | inactive | inactive |  |  |  |
| O=C1NC(=O)C(c2ccccc2)(c2ccccc2)N1 | inactive | inactive | inactive |  |  |  |
| CC(=O)O | inactive | inactive | inactive |  |  |  |
| CCCC[C@H]1CN(CC2CCOCC2)C(=O)OC12CCN(C1(C)CCN(C(=O)c3c(C)ncnc3C)CC1)CC2 | inactive | inactive | inactive | inactive |  | inactive |
| CC(C)c1cccc(C(C)C)c1 | inactive | inactive | inactive | inactive |  | inactive |
| CCCCOC(=O)CCCCC(=O)OCCCC | inactive | inactive | inactive |  |  |  |
